Source: ChEMBL document CHEMBL3988442, “University of Dundee, Small-Polar-MMV Screening Library” (2021)
Hit rate of the full screen: of about 48,000 compounds, about 13,000 (27%) showed an effect of 50% or more. The list shows a part of the results.

Each compound was assayed on Wolbachia pipientis (assay: Anti-Wolbachia Cell-Based Screen). Details: 5 µM.
Format: functional
Parameters: scale not given: in the data most compounds retested in dose-response had high values

SMILES	Percent Effect [%]
Cc1cc(NC(=O)CN2CCCC(Cn3cncn3)C2)no1 (centres undefined)	-8.5
COCCNC(=O)CN(C)C(C)c1nc(C)no1 (centres undefined)	119.8
N#Cc1ccccc1NC(=O)c1ccc2c(c1)OCO2	136.5
Cc1cnn(C2CCCN(C(=O)c3cccc(Cn4ccnc4)c3)C2)c1 (centres undefined)	6.448
COC(=O)c1ccc(N2CCN(CCC#N)C(C)C2)cc1 (centres undefined)	9.254
COc1nc2ccccc2cc1CN1CCC(CNS(C)(=O)=O)C1 (centres undefined)	-1.226
Cc1cnn(C2CCCN(C(=O)c3cc(-c4ccccc4C)n[nH]3)C2)c1 (centres undefined)	-3.414
CCN1c2ccc(-c3cncn3CCCn3ccnc3C)cc2CC1C.Cl (centres undefined)	77.37
O=C(Cc1cnn(-c2ccccc2)n1)NC(C1CC1)C1CC1	-0.6445
Cc1nc(C)c(C(=O)N2Cc3cc(F)ccc3CC2C)o1 (centres undefined)	-9.907
O=C(O)c1cccc(N2C[C@H](NC(=O)C3CCOCC3)[C@@H](C3CC3)C2)n1	-12.83
O=C(Nc1cc(Cl)ccn1)c1nc(N2CCCC2)ncc1Cl	-15.57
CC(=O)NCCc1cc(N2CCN(C(C)=O)CC2)nc(C2CC2)n1	-7.517
CCN(CC)c1ncc2c(O)nc(C3CCNCC3)cc2n1	97.4
NC(=O)CN(CC1CCOC1)C1CC1 (centres undefined)	12.45
O=C(NC1CC1)C1CNCCN1C(=O)CCc1ccc2c(c1)OCO2 (centres undefined)	13.7
COc1cccc([C@H]2CN(C(=O)c3noc4c3CCCC4)C[C@@H]2N)c1	-1.914

SMILES	Percent Effect [%]
COc1cc(CCNC(=O)NCCC2CCCO2)ccc1C (centres undefined)	-11.71
CC(C)c1cc(C(=O)N2CCOCC2CC(=O)c2ccco2)nn1C (centres undefined)	128.9
CCC(C)CN1CCC(n2cc(C3CCCCC3)nn2)CC1 (centres undefined)	-12.86
Cc1ccc(CN(C)C(=O)CN2CCOC(Cn3cccn3)C2)o1 (centres undefined)	114.2
CSCCCn1ccnc1-c1cccc(C#N)c1	-12.84
Cc1cccc(-c2noc(CN3CCn4c(nnc4C4CC4)C3)n2)c1	-14.41
Cn1cnc(-c2nc(C(=O)NCCN3CCOCC3)c3ccccn23)c1	-34.35
CNS(=O)(=O)CC(=O)N(Cc1c(F)cccc1F)C1CCCC1	-5.167
c1ccc(Cn2cc(CNc3ncnc4c3CCNCC4)cn2)cc1	100.8
CCN(CCC(=O)OC)C(=O)c1cccc(Cn2nc(C)cc2C)c1	2.618
CN1CCOCC2(CCN(Cc3ccc[nH]3)CC2)C1.O=C(O)C(F)(F)F.O=C(O)C(F)(F)F	-3.282
O=C(NC1CC1)[C@@H]1CCO[C@@H]2CCN(CCc3ccccc3)C[C@@H]21.O=C(O)C(F)(F)F	121.8
Cc1cc2c(cc1C)C(NC1CC1)CCCO2 (centres undefined)	-4.167
CN1CC(Oc2ccc(Cl)cc2)=NC(SCC(=O)Nc2ccccc2)=N1	25.95
CS(=O)(=O)CCCNC1(c2cccc(F)c2)CC1	13.79
Cc1ccoc1C(=O)N1CC[C@H]2O[C@@H](C)C[C@H]2C1	-21.6
Cc1ncc(CNc2ccc(C(=O)NCc3ccco3)cc2C)s1	-10.56
